# Laboratory results from PubChem BioAssay (NCATS).
# Results filed as inconclusive are left out. A call without a number means that no potency is given here. Activity calls are given as the source filed them. Unless noted, calls come from the whole dose curve; as a rule, active = well fitted curve in the direction sought with a large enough effect; inconclusive = small, poorly fitted or top-dose-only effect, or another doubt; inactive = no such curve, though single readings can be large; an effect the other way counts as inactive or inconclusive. Starred links: 1 amine or outer side, 2 acyl side, 3 side chain; linkers in the order of their positions; H or OH if unused. Positions of bridges follow the written chain, without caps; N, C: chain ends. Non-standard residues stand in square brackets, D forms with d. Residues, ends and D or L forms follow the SMILES beside them. *: point of attachment. X4 = NC1=N[C@@H](O)C[C@H]([C@H](N[*:1])C(=O)[*:2])N1; ΔAla(3-NHCONH2) = NC(=O)NC=C(N)C(=O)O; β3hOrn = NCCC[C@H](N)CC(=O)*; Dap = NC[C@H](N)C(=O)O
# Columns and labels:
# [1] = AP1 Signaling Pathway (AID 357; active = well fitted curve in either direction with a large enough effect, not every such curve was filed as active;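 note: ME-180 reporter cells stimulated with EGF at its EC50 level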); settings: ME-180 AP-1-bla reporter, EGF-induced, beta-lactamase ratio, 5 h; at 7.69 µM (top of the series) unless noted
# Method in brief: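 Read-out was the 460nm/530nm emission ratio (excitation 405nm) after CCF4 loading for 2.5 hours at room temperature. Cells carried an AP-1-driven beta-lactamase reporter, were stimulated with EC50 EGF plus compound for 5 hours, and AC50 values came from titrations.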
# [2] = Stat Signaling Pathway (AID 446; active = well fitted curve in either direction with a large enough effect, not every such curve was filed as active;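 note: ME-180 cervical cancer cells given 40 pM IL-6 alongside compound; SIE-controlled beta-lactamase reporter measured as 460/530 nm FRET emission ratio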); settings: ME-180 (cervical carcinoma) SIE beta-lactamase reporter, IL-6 stimulated, 5 h; at 7.69 µM (top of the series) unless noted
# Method in brief: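 Overnight-plated ME-180 cells bearing a STAT Inducible Element beta-lactamase reporter; 5 h co-exposure to compound and 40 pM IL-6; values normalized to 300 pM IL-6 and 125 nM JAK inhibitor controls.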
# [3] = molecular target: Glucocorticoid receptor (Homo sapiens) (UniProt P04150); assay: GR-EFC Redistribution (AID 451; calls by dose curve; note: potency is the fitted concentration of half-maximal effect); settings: CHO-K1 GR-EFC translocation, beta-gal luminescence, 2 h
# Chain of Glucocorticoid receptor (Homo sapiens) (P04150 whole entry, looked up, the tested form may be a part): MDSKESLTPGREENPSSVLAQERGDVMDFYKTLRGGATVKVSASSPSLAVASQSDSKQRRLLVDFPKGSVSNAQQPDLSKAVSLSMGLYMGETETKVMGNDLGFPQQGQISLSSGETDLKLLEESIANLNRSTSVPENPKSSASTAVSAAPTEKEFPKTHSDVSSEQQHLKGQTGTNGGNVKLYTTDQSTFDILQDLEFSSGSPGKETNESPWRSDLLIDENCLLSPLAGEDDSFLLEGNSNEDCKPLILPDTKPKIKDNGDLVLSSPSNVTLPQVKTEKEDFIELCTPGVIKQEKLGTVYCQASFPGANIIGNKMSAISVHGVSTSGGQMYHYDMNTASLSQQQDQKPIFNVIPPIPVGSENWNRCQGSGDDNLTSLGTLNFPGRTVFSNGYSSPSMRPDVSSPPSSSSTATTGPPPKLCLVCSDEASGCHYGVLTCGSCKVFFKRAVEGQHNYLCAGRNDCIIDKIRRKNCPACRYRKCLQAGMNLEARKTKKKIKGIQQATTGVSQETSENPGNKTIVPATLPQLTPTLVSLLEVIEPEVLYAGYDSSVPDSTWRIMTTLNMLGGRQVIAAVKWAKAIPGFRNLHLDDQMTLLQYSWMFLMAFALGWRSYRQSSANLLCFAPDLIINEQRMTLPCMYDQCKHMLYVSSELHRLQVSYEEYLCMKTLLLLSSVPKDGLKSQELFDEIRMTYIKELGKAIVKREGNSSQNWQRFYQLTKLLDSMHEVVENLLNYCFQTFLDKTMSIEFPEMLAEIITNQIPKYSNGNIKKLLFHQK
# Method in brief: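 Translocation of GR-ED fusion to nuclear EA restores b-gal, read by luminescence after 1 h room-temperature detection. Engineered CHO-K1 biosensor cells, 1,000/well, exposed 2 h at 37 C to titrations up to 46 uM final.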
# [4] = molecular target: Mitogen-activated protein kinase 10 (Mus musculus) (UniProt Q61831); assay: JNK3 AlphaScreen Assay (AID 530; active = well fitted curve in either direction with a large enough effect, not every such curve was filed as active;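 note: kinase came from lysate of stimulated human HepG2 cells; signal reports phosphorylation of biotinylated GST-cJun 1-79 at Ser73 with 10 µM ATP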)
# Method in brief: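 qHTS titrations with 15 min compound pre-incubation before adding ATP (10 uM final). Read-out: AlphaScreen of Ser73-phosphorylated biotin-GST-cJun using HepG2 lysate JNK3 activated by IL-1β and TNFα.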
# [5] = molecular target: 3',5'-cyclic-AMP phosphodiesterase 4B (Homo sapiens) (UniProt Q07343); assay: qHTS Assay for Inhibitors of PDE-IV (AID 607; active = well fitted activation curve with a large enough effect in the main read-out, with a control signal flat, not every such curve was filed as active)
# Chain of 3',5'-cyclic-AMP phosphodiesterase 4B (Homo sapiens) (Q07343 whole entry, looked up): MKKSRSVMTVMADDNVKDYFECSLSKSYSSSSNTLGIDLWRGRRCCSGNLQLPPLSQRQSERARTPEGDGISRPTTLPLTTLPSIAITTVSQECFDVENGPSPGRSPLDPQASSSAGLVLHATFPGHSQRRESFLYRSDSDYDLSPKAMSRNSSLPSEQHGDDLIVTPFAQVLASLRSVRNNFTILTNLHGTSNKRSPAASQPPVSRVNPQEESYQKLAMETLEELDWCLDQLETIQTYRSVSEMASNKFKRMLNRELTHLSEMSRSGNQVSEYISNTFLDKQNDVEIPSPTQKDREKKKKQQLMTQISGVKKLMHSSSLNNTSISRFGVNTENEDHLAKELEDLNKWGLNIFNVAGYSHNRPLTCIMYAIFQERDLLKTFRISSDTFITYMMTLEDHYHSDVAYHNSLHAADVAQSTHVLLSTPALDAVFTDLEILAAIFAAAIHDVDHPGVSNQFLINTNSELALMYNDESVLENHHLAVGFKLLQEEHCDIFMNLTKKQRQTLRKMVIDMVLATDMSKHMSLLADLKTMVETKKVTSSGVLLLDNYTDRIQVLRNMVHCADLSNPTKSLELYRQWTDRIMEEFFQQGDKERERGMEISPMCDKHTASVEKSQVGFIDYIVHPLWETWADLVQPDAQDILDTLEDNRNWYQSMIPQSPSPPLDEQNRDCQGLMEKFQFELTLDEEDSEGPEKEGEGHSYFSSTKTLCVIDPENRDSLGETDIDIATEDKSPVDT
# Method in brief: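 Live HEK293 cells with a modified cyclic nucleotide-gated (CNG) channel report intracellular cAMP via membrane-potential dye fluorescence (ex 535/em 590 nm). Endogenous PDE-IV was targeted. Compounds were tested at up to 22.9 uM final; RO 20-1724 100 uM served as control.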
# [6] = molecular target: Cytochrome P450 3A4 (Homo sapiens) (UniProt P08684); assay: qHTS Assay for Activators of Cytochrome P450 3A4 (AID 885); note: nearly all actives have a fitted effect of over 65% in size; note: potency is the fitted concentration of half-maximal effect
# Chain of Cytochrome P450 3A4 (Homo sapiens) (P08684 whole entry, looked up): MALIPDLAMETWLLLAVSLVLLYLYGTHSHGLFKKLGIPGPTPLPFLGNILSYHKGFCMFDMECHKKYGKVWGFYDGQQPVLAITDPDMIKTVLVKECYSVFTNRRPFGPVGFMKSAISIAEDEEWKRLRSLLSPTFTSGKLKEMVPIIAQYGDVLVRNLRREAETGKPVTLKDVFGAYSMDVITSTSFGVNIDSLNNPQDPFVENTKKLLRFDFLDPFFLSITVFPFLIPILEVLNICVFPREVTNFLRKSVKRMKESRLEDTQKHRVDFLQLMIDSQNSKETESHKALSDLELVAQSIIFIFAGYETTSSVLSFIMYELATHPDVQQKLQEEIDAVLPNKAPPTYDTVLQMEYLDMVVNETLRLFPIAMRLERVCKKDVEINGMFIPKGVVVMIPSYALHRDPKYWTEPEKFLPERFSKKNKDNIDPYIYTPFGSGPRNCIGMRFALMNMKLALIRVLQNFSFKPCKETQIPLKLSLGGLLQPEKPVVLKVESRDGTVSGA
# Method in brief: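 Using 20nM recombinant human CYP3A4 in potassium phosphate (200mM), substrate Luciferin-PPXE at 25uM, luminescent luciferin detection followed a 60-min RT NADPH reaction; data scaled to 57 uM ketoconazole.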
# [7] = Primary qHTS for small molecule stabilizers of the endoplasmic reticulum resident proteome: Secreted ER Calcium Modulated Protein (SERCaMP) assay (AID 1508630)
# Method in brief: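 The SH-SY5Y reporter protocol was run at 3 concentrations up to 38.3 uM (primary) or 11 concentrations (follow-up): 16 h compound, 100 nM thapsigargin for 4 h, then extracellular luciferase luminescence.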
# [8] = qHTS Assay for Lipid Storage Modulators (AID 1519; calls by dose curve); settings: Drosophila S3 cells, BODIPY lipid droplet/cell ratio, laser cytometry, cells loaded with oleic acid; for activity change, negative = inhibition: at 57.5 µM (top of the series)
# Method in brief: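 Cells seeded at 5,000 per well were treated with compounds over a concentration series and loaded with oleic acid (400 uM, as added). Lipid droplet fluorescence (488 nm excitation, 500-530 nm channel) was read by laser-scanning cytometry and normalized to 20 uM Triacsin C.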
# [9] = molecular target: Cytochrome P450 3A4 (Homo sapiens) (UniProt P08684); assay: qHTS Assay for Inhibitors and Substrates of Cytochrome P450 3A4 (AID 884); note: nearly all actives have a fitted effect of over 50% in size; note: potency is the fitted concentration of half-maximal effect
# Method in brief: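 Luminescent readout of luciferin produced by CYP3A4 (20 nM) dealkylation of Luciferin-PPXE, 25 uM (its KM). NADPH-driven reaction ran 60 min at RT after 10 min compound preincubation; data scaled to 57 uM ketoconazole as 100% inhibition.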
# [10] = molecular target: DNA dC->dU-editing enzyme APOBEC-3G (Homo sapiens) (UniProt Q9HC16); assay: qHTS for inhibitors of Vif-A3G interactions: Validation (AID 588379)
# Chain of DNA dC->dU-editing enzyme APOBEC-3G (Homo sapiens) (Q9HC16 whole entry, looked up): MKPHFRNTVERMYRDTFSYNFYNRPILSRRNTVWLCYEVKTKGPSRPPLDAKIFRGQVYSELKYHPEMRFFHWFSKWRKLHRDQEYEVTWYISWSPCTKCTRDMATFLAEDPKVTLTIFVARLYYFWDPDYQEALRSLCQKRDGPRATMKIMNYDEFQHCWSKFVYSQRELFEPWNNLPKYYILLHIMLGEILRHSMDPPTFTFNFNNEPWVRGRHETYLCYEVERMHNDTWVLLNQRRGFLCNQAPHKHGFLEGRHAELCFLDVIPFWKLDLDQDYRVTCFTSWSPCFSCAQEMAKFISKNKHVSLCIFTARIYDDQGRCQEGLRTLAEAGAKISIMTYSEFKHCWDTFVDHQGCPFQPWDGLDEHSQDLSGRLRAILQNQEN
# Method in brief: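 Yellow fluorescence (Ex 488, Em 500-530) of Vif-coexpressing HeLa A3G-eYFP cells, scanned by Acumen cytometer, reports blocked A3G degradation. Cells plated at 700/well overnight at 37 deg C before compound addition, then a further overnight compound incubation at 37 deg C.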
# [11] = qHTS profiling of the MIPE4 collection as inhibitors of Plasmodium falciparum (3D7) proliferation (AID 743344; call rule not given here); settings: P. falciparum 3D7 in erythrocytes, SYBR Green DNA fluorescence, 72 h; at 5.51 µM (top of the series) unless noted
# Method in brief: (§1)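 Parasite DNA was quantified by SYBR Green I fluorescence (ex 485, em 535 nm) after overnight lysis in saponin/Triton buffer at room temperature. Cultures at 0.3% parasitemia and 2.5% hematocrit were first exposed to compound for 72 h at 37 C; signals were normalised to artemisinin (0.29 uM) and vehicle wells.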
# [12] = qHTS profiling of the MIPE4 collection as inhibitors of Plasmodium falciparum (DD2) proliferation (AID 743345; call rule not given here); settings: P. falciparum Dd2 in erythrocytes, SYBR Green DNA, 72 h; at 5.51 µM (top of the series) unless noted
# Method in brief: as §1
# [13] = qHTS profiling of the MIPE4 collection as inhibitors of Plasmodium falciparum (DD2) proliferation (Rep 2) (AID 743346; call rule not given here); settings: P. falciparum Dd2 in erythrocytes, SYBR Green DNA, 72 h; at 5.51 µM (top of the series) unless noted
# Method in brief: as §1
# [14] = qHTS profiling of the MIPE4 collection as inhibitors of Plasmodium falciparum (HB3) proliferation (AID 743347; call rule not given here); settings: P. falciparum HB3 in erythrocytes, SYBR Green DNA, 72 h; at 5.51 µM (top of the series) unless noted
# Method in brief: as §1
# [15] = Confirmation and Secondary Assay for Modulators of Hemoglobin Beta Chain Splicing at IVS2 654 locus (AID 910);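 note: HeLa cells stably carrying EGFP split by mutant beta-globin IVS2-654 intron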
# Method in brief: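 Readout: per-well total peak green fluorescence (488 nm ex, 500–520 nm em) from objects 5–250 µm, reflecting correct splicing of an EGFP-654 reporter. Compounds were applied for 2 days at 37 °C to overnight-plated HeLa EGFP-654 cells; controls were DMSO and 500 nM IVS2-654 PNA.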
# [16] = Confirmation and Secondary Assay for Modulators of Hemoglobin Beta Chain Splicing at IVS2 705 locus (AID 930);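 note: HeLa cells stably expressing the EGFP-705 splicing reporter; GFP fluorescence per well restored by corrected splicing of the IVS2-705 intron in EGFP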
# Method in brief: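 HeLa cells stably carrying EGFP interrupted by mutant beta-globin intron 2 (IVS2-705) treated 2 days at 37C with compound; 500 nM antisense PNA as control. Correct splicing read as total peak GFP intensity per well by laser-scanning cytometry.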
# [17] = molecular target: Ubiquitin carboxyl-terminal hydrolase 1 (Homo sapiens) (UniProt O94782); assay: Inhibitors of USP1/UAF1: Pilot qHTS (AID 504865);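 note: rhodamine fluorescence freed from ubiquitin-rhodamine substrate followed over time; top concentration of the series differs between compounds; nearly all actives have a fitted effect of over 35% in size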
# Chain of Ubiquitin carboxyl-terminal hydrolase 1 (Homo sapiens) (O94782 whole entry, looked up): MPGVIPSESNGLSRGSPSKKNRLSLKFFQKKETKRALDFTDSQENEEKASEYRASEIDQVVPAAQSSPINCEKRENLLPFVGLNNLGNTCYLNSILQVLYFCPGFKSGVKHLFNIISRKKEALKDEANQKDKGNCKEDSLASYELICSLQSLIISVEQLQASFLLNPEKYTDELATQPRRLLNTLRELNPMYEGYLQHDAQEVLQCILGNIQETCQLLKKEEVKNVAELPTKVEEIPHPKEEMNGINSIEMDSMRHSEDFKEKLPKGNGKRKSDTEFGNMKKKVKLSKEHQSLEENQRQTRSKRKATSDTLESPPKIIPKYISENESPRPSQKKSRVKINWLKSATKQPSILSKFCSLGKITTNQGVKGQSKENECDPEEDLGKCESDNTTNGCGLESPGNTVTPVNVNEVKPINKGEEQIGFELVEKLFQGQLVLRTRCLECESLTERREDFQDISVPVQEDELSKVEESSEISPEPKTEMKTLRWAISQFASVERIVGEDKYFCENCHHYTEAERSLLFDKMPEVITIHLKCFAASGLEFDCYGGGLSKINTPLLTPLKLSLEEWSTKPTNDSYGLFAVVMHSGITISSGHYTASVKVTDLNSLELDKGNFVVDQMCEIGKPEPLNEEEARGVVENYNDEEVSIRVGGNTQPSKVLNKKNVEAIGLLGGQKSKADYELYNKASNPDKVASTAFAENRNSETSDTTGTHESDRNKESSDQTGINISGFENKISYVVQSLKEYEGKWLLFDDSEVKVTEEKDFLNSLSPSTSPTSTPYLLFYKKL
# Method in brief: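 1nM USP1/UAF1 + cpd, 15 min RT; start w/ Ub-Rho 150nM final; kinetic FL 480/540 nm, 6 reads q60 s. Buffer 50mM HEPES pH 7.8, 0.5mM EDTA, 1mM TCEP, 0.01% Tween-20, 0.1 mg/ml BSA.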
# [18] = molecular target: Cytochrome P450 2D6 (Homo sapiens) (UniProt P10635); assay: Cytochrome P450 family 2 subfamily D member 6 (CYP2D6) small molecule antagonists: luciferase biochemical (cell-free) qHTS assay (AID 1645840; active = well fitted curve in the direction sought with a large enough effect in the repeat runs; an effect the other way counts as inactive or inconclusive; note: nearly all actives have a fitted effect of over 55% in size)
# Chain of Cytochrome P450 2D6 (Homo sapiens) (P10635 whole entry, looked up): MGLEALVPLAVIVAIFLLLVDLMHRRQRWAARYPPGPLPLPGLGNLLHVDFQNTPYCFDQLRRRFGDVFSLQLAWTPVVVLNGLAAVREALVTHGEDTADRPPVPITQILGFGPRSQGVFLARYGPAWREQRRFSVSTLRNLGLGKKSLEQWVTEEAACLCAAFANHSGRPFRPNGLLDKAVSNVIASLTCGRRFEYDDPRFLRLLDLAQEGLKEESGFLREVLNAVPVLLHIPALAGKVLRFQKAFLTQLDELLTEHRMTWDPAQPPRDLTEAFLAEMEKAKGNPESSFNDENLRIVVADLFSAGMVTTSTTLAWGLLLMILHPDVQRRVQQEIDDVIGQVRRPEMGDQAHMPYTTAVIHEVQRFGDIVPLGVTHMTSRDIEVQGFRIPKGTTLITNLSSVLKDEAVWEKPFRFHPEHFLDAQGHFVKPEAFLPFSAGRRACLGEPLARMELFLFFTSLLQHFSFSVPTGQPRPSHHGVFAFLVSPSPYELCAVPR
# Method in brief: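 P450-Glo CYP2D6 system: proluciferin substrate converted by enzyme to luciferin, read by luminescence proportional to activity. Enzyme-substrate mix with compound 10 min at room temperature, then NADPH regeneration 1 h before detection reagent.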
# [19] = molecular target: Cytochrome P450 2C9 (Homo sapiens) (UniProt P11712); assay: Cytochrome P450 family 2 subfamily C member 9 (CYP2C9) small molecule antagonists: luciferase biochemical (cell-free) qHTS assay (AID 1645842; active = well fitted curve in the direction sought with a large enough effect in the repeat runs; an effect the other way counts as inactive or inconclusive; note: nearly all actives have a fitted effect of over 55% in size)
# Chain of Cytochrome P450 2C9 (Homo sapiens) (P11712 whole entry, looked up): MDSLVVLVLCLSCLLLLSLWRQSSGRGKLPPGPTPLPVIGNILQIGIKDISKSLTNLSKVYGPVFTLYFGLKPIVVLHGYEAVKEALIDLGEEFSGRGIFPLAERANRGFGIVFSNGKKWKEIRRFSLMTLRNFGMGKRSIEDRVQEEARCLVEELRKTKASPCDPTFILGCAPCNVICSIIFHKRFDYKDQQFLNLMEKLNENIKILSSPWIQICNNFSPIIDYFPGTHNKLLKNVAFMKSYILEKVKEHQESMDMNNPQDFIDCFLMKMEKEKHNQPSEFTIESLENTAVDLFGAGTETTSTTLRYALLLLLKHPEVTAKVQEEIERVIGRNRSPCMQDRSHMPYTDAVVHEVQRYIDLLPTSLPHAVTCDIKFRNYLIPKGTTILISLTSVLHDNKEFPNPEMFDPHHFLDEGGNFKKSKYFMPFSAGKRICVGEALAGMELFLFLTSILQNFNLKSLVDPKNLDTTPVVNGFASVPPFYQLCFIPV
# Method in brief: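 P450-Glo CYP2C9 system: proluciferin substrate with enzyme in mix containing 0.4% BSA, 10 min at room temperature, then NADPH regeneration solution added and incubated 1 h at 37C. Detection reagent stopped reaction; luminescence read after 20 min as RLU.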
# [20] = molecular target: Cytochrome P450 1A2 (Homo sapiens) (UniProt P05177); assay: p450-cyp1a2 (AID 410; calls by dose curve; note: potency is the fitted concentration of half-maximal effect)
# Chain of Cytochrome P450 1A2 (Homo sapiens) (P05177 whole entry, looked up): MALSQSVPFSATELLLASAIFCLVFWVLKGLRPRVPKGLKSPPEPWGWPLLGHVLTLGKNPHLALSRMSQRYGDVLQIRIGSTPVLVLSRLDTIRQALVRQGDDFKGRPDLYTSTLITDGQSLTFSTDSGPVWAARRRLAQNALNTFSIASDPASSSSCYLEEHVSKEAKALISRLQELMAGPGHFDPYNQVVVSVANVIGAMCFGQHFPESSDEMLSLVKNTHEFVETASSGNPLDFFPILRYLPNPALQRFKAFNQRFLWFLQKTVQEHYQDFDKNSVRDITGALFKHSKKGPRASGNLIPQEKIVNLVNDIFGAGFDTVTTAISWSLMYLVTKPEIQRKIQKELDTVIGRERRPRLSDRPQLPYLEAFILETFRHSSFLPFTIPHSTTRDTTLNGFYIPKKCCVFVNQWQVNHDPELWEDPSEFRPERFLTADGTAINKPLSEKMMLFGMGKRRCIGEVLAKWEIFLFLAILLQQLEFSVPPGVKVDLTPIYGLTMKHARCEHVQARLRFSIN
# Method in brief: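 O-Demethylation of luciferin 6' methyl ether by human CYP1A2 is monitored as luciferase luminescence. Substrate sits at Km (100uM); enzyme is 20nM. Values are scaled to 57 uM furafylline as maximal inhibition.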
# [21] = molecular target: Glucocorticoid receptor (Homo sapiens) (UniProt P04150); assay: GR-GFP Redistribution (AID 450;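 active = compounds whose dose series gives a full or clear partial fitted curve of increased nuclear translocation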; note: potency is the fitted concentration of half-maximal effect); settings: U2OS GR-GFP nuclear translocation, laser cytometry, 2 h
# [22] = molecular target: Cytochrome P450 2D6 (Homo sapiens) (UniProt P10635); assay: qHTS Assay for Inhibitors and Substrates of Cytochrome P450 2D6 (AID 891); note: potency is the fitted concentration of half-maximal effect; nearly all actives have a fitted effect of over 60% in size
# Method in brief: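 Luminescent read-out of luciferin formed by 5 nM human CYP2D6 demethylating 30 uM Luciferin-ME EGE (Km level) over 60 min at room temperature after NADPH regeneration addition. Data normalized to full inhibition by 1.43 uM quinidine.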
# [23] = measured here: cell count channel max response
# [24] = measured here: lipid channel max response
smiles,measurement,setting,value
N#Cc1cccc(NC(=O)N2CC[C@@]3(CCCN(C(=O)c4cccc(F)c4)C3)C2)c1,"activity change, negative = inhibition",[1],-20.8% (inactive)
same,"activity, negative = inhibition",[2],-2.81% (inactive)
same,Potency,[3],> 46 µM (inactive)
same,Potency,[4],inactive
same,Potency,[5],inactive
same,Potency,[6],inactive
same,outcome,[7],inactive
CC(=O)NC(C(=O)O)C(C)(C)SN=O (configuration not stated),"activity change, negative = inhibition",[8],0.182% (inactive)
same,max response,[8]; [23],6.33%
same,max response,[8]; [24],9%
O=C(CCCc1ccc(-c2ccccc2F)cc1)Nc1ccc(O)cc1,Potency,[9],31.6 µM (active)
same,Potency,[6],inactive
same,outcome,[7],inactive
C/C(=C\COc1cc(=O)[nH]c2ccccc12)CCC(O)C(C)(C)O (configuration not stated),Potency,[9],inactive
same,outcome,[10],inactive
same,outcome,[7],inactive
C=CCNC(=O)c1cc([N+](=O)[O-])cc2c(=O)[nH]c(Nc3ccc(Cl)c(Cl)c3)nc12,Potency,[6],inactive
same,outcome,[7],inactive
Cn1cccc1C(=O)N1CCC2(CCCN(Cc3nccs3)C2)CC1,"activity change, negative = inhibition",[1],-3.56% (inactive)
same,"activity, negative = inhibition",[2],-8.95% (inactive)
same,Potency,[3],> 46 µM (inactive)
same,Potency,[4],inactive
same,Potency,[5],inactive
same,outcome,[7],inactive
CC[C@@H]1Cn2c(c3nc(-c4ccccc4)nc-3n(C)c2=O)N1,Potency,[9],inactive
same,Potency,[6],12.6 µM (active)
same,outcome,[7],inactive
NCCC[C@H](N)CC(=O)N[C@H]1CNC(=O)[C@H]([C@H]2C[C@H](O)N=C(N)N2)NC(=O)C(=CNC(N)=O)NC(=O)[C@H](CO)NC(=O)[C@H](CO)NC1=O (β3hOrn-[Dap]SS[ΔAla(3-NHCONH2)][X4]; lactam 1-C),"parasite growth, % of DMSO control",[11],66.2%
same,"parasite growth remaining, % of DMSO control (lower = more inhibition)",[12],79.9%
same,"parasite growth, % of control (lower = inhibition)",[13],92.5%
same,"growth, % of control",[14],71.8%
same,outcome,[7],inactive
COC(=O)c1c(C)cc(OC(=O)c2c(C)cc(O)c(C=O)c2O)c(C)c1O,Potency,[15],inactive
same,outcome,[16],inactive
same,"activity change, negative = inhibition",[8],-6.06% (inactive)
same,max response,[8]; [23],-15.4%
same,max response,[8]; [24],-19%
same,Potency,[17],inactive
same,Potency,[18],inactive
same,Potency,[19],inactive
CN=C1N[C@H](c2ccccc2)N(c2ccccc2)S1,Potency,[20],1.26 µM (active)
same,Potency,[21],> 46 µM (inactive)
same,Potency,[3],> 46 µM (inactive)
same,Potency,[4],inactive
same,Potency,[6],inactive
same,Potency,[17],inactive
same,outcome,[10],inactive
same,outcome,[7],inactive
O=C(c1cnccn1)N1CCC2(CCCN(Cc3ccncc3)C2)CC1,"activity change, negative = inhibition",[1],-12.8% (inactive)
same,"activity, negative = inhibition",[2],6.38% (inactive)
same,Potency,[3],> 46 µM (inactive)
same,Potency,[4],inactive
same,Potency,[5],inactive
same,outcome,[7],inactive
Cc1cc(C)c(S(=O)(=O)Nc2ccccc2C(F)(F)F)c(C)c1,Potency,[20],31.6 µM (active)
same,Potency,[21],> 46 µM (inactive)
same,Potency,[3],> 46 µM (inactive)
same,Potency,[9],2.51 µM (active)
same,Potency,[6],inactive
same,Potency,[22],6.31 µM (active)
same,outcome,[10],inactive
same,outcome,[7],inactive
